Screens as filed in PubChem BioAssay.
An excerpt weighted towards active compounds, which were near 3.2% of everything screened.
MsrA act: bovine MsrA enzyme activators, primary screen, biochemical, absorbance, HTS; Methionine sulfoxide reductase A (Bos taurus); purified bovine MsrA, absorbance read-out; activation, % at 10.6 µM; 360,000 compounds, 0.3% hits; AID 602163, 2012; in the data active = activation above about 7.5%;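 note: 0% = vehicle and 100% = reference activator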
MsrA inhibitor: bovine MsrA enzyme inhibitors, primary screen, biochemical, absorbance, HTS; Methionine sulfoxide reductase A (Bos taurus); purified bovine MsrA, absorbance read-out; inhibition, % at 15.5 µM; 360,000 compounds, 0.75% hits; in the data active = inhibition above about 4.5%;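 note: 0% = vehicle wells with enzyme and 100% = reference inhibitor wells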
rCAG RNA binder: binders of r(CAG) RNA repeats, primary screen, biochemical, fluorescence. r(CAG) RNA repeat, TO-PRO-1 dye displacement fluorescence. 370,000 compounds, 1.3% hits. inhibition, % at 3 µM;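 active = inhibition above the plate cutoff, the mean of all test compounds on that plate plus 3 SD, cut at about 35% in these data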;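 note: 0% = DMSO alone and 100% = 100 µM mitoxantrone as full dye displacement; higher means more dye released from RNA so lower well fluorescence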
DAGLB inh: DAGLB lipase inhibitors, primary screen, biochemical, fluorescence, HTS; HEK293T DAGLB membrane lysate, EnzChek fluorogenic substrate; AID 504411, 2011; inhibition, % at 5.17 µM; 340,000 compounds, 0.059% hits; Diacylglycerol lipase-beta (Homo sapiens), Q8NCG7; in the data active = inhibition above about 34%;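 note: 0% = enzyme with vehicle and 100% = wells lacking enzyme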
Target sequence (Q8NCG7 whole entry, looked up): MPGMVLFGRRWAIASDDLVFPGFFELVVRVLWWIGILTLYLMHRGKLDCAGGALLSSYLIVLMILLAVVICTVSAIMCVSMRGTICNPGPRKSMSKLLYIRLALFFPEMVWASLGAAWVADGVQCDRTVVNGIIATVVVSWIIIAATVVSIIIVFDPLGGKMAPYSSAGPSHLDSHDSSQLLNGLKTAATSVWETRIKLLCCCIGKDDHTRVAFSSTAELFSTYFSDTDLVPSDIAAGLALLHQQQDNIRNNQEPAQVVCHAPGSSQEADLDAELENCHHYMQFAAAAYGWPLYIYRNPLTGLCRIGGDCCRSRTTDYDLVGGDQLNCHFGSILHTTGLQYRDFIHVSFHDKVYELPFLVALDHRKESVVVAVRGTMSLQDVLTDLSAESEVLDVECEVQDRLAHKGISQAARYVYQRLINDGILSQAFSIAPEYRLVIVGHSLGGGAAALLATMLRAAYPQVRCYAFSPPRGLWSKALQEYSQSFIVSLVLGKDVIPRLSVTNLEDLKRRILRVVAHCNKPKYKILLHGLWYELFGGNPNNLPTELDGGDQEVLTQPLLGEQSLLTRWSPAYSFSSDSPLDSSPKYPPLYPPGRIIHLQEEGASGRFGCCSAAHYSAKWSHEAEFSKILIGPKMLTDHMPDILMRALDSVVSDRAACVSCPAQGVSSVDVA
Pemphigus Ab inh: inhibitors of pemphigus antibody binding to DSG3, primary screen, biochemical, bead-based, flow cytometry, scFv-GFP; Desmoglein-3 (Homo sapiens), P32926; DSG3-coupled beads, scFv-anti-DSG3-GFP binding; stronger effect = lower value; binding (percent of control), % at 10 µM; 310,000 compounds, 0.48% hits; AID 588358, 2011;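 active = binding more than 3 SD below its plate's average and above zero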
NadD inh: inhibitors of S. aureus NadD, primary screen, biochemical, colorimetric, uHTS. 360,000 compounds, 0.78% hits. Nicotinate-nucleotide adenylyltransferase NadD (Staphylococcus aureus N315). purified NadD enzyme, colorimetric absorbance read-out. inhibition, % at 20 µM; in the data active = inhibition above about 26%
NadD conf: inhibitors of S. aureus NadD, confirmation, biochemical, colorimetric, single concentration. shares compounds with NadD inh. inhibition, % at 20 µM. 2,000 compounds, 13% hits. AID 624309, 2012. purified S. aureus NadD, colorimetric enzyme assay; in the data active = inhibition mostly above about 42%, no sharp cut-off; inactive = mostly below about 42%
The depositor's hits bear a star; · = no result given; ! = not confirmed by another sample.

SMILES | MsrA act | MsrA inhibitor | rCAG RNA binder | DAGLB inh | Pemphigus Ab inh | NadD inh | NadD conf
N#CCCN(CCC#N)S(=O)(=O)c1ccc(C(=O)Nc2nc(-c3ccccc3)c(C(=O)c3ccccc3)s2)cc1 | -3 | 0 | 9 | 4 | 102 | 36* | 1
Cc1ccccc1CN1CCCCC(NC(=O)Nc2ccccc2-c2ccccc2)C1=O (stereo not drawn) | · | · | 2 | · | · | · | ·
CC(C)C[C@@H](CN1CCCC1CN1C(=S)NC[C@@H]1Cc1ccc(O)cc1)N1C[C@H](Cc2ccc(O)cc2)N(CC2CCCCC2)C1=S (stereo partly drawn) | -2 | 0 | 15 | 2 | 102 | 54* | 30
COC(=O)C[C@H]1C=C[C@@H](NC(=O)NC2CCCCC2)[C@@H](CO)O1 | · | 0 | 1 | · | · | · | ·
CCOc1ccc(-c2cc(C(=O)NCCCn3ccnc3)c3ccccc3n2)cc1 | -3 | 2 | -1 | -1 | 106 | 8 | ·
CCC(C)[C@H]1CNC(=O)C(=O)N1CC1CCCCC1 (stereo partly drawn) | -3 | 0 | 1 | · | · | 16 | ·
COc1cc(CC(=O)O)c([N+](=O)[O-])cc1OC | -8 | 1 | -3 | 0 | 101 | -6 | ·
COC(=O)[C@]12C[C@H](CC(=O)NCc3ccccc3)C(=O)N(Cc3ccco3)C1=C[C@H](COCc1ccccc1)O[C@@H]2C | · | · | 14 | · | · | · | ·
CCOC(=O)[C@@]12CCCC=C1N(CCc1ccc(Cl)cc1)C(=O)[C@H]2CC(=O)NCc1cccc(C(F)(F)F)c1 | · | · | 3 | · | · | · | ·
CSc1nc2sc3c(c2c(=O)n1C)CCCC3 | -2 | -2 | 1 | -10 | 103 | 0 | ·
C=CCn1c(=O)/c(=C/c2ccc(C)o2)s/c1=C(/C#N)C(=O)c1ccccc1 | -14 | -1 | 26 | -4 | 211 | 30* | 3
COc1ccc(S(=O)(=O)Nc2cccc(-c3ccc(N4CCCCCC4)nn3)c2)c(OC)c1 | -4 | 1 | 8 | 2 | 88 | 28* | 36
OCCCn1c(C2CCCN2c2nc(-c3ccc(F)cc3)cs2)nc2cc(Cl)c(N3CCCCC3)cc21 (stereo not drawn) | 0 | 1 | 9 | 1 | 97 | 33* | 5
COc1ccc2c(Cl)c(C(=O)OCC(=O)c3ccc4c(c3)NC(=O)CO4)sc2c1Cl | -7 | 0 | 3 | 1 | 94 | 40* | 0
Cn1cnnc1Sc1cc(N2CCN(S(=O)(=O)c3ccc(Cl)c(Cl)c3)CC2)ccc1[N+](=O)[O-] | -2 | 1 | 6 | 0 | 89 | 42* | 10
O=C(c1cc(Cl)ccc1F)N1CCCC(c2nc(-c3cccs3)no2)C1 (stereo not drawn) | · | · | 2 | · | · | · | ·
Cc1ccc(Cn2c(C(C)Nc3nc(-c4ccc(F)cc4)cs3)nc3cc(Cl)c(Cl)cc32)cc1 (stereo not drawn) | -3 | 0 | 9 | -4 | 93 | 50* | 10
NC(=O)c1nnn(Cc2cc(Cl)c(C(=O)c3ccc(Cl)cc3)c(Cl)c2)c1N | -5 | -1 | 5 | · | · | 7 | ·
COc1cccc(C2C3=C(N=c4s/c(=C\c5cccc(O)c5)c(=O)n42)c2ccccc2CC3)c1OC (stereo not drawn) | -4 | 1 | 11 | -5 | 78 | 40* | 11
CN1CCN(c2ccc3c(c2)Oc2ccccc2CN(Cc2cn(Cc4ccccc4C(F)(F)F)nn2)S3(=O)=O)CC1 | · | · | 6 | · | · | · | ·
Cc1sc(NC(=O)Cc2ccc3c(c2)OCO3)nc1-c1ccc2c(c1)CCN2C(=O)c1ccc(F)cc1 | -8 | 0 | 14 | -1 | 117 | 35* | 28
COc1ccc(-c2cc(C(=O)Nc3sc4c(c3C#N)CCCC4)c3ccccc3n2)cc1 | -4 | 0 | 4 | -8 | 96 | 36* | 14
CCCCCCNC(=O)C1CSCCS(=O)(=O)N1Cc1ccc(F)cc1 (stereo not drawn) | · | · | -3 | · | · | · | ·
CCc1cc(C(=O)N2CCCC(N3CCN(c4cccc(C(F)(F)F)c4)CC3)C2)n(C)n1 (stereo not drawn) | -5 | -1 | -10 | -2 | 98 | 38* | -2
N#Cc1c(NC(=O)CN2C(=O)c3ccccc3C2=O)oc(-c2ccccc2)c1-c1ccccc1 | -3 | 0 | 4 | 2 | 97 | 33* | 15
SMILES | MsrA act | MsrA inhibitor | rCAG RNA binder | DAGLB inh | Pemphigus Ab inh | NadD inh | NadD conf
NC(=O)C12C(=O)NC(=O)C1(C(=O)O)C21CCCC1 (stereo not drawn) | -3 | 0 | 3 | -1 | 93 | -3 | ·
O=C(N/N=C/c1cc(Br)c(Br)s1)c1ccncc1 | -5 | 2 | 1 | -10 | 117 | 1 | ·
O=C(N/N=C/c1ccccn1)c1cc(-c2ccc(Br)cc2)nc2ccccc12 | -2 | 0 | 1 | 2 | 105 | 32* | 6
CCCCOC(=O)c1c(C)oc2ccc(NS(=O)(=O)c3ccc4c5c(cccc35)C(=O)N4)cc12 | -6 | 0 | 29 | 0 | 98 | 32* | 34
C=CCN(CC=C)C(=S)NC(=O)/C=C/c1ccc(C)cc1 | -1 | -2 | -3 | 0 | 103 | 3 | ·
COP(=O)(OC)C(Cc1ccccc1)NC(=O)CNC(=O)OCc1ccccc1 (stereo not drawn) | · | · | 1 | · | · | · | ·
C[c-]1[c-](C)[c-](C)[c-](C)[c-]1C.[Fe].c1cc2nccc(N3CCCC3)[c-]2c1 (stereo not drawn) | -2 | 0 | 9 | 2 | 80*! | 75* | 32*!
COc1ccc2oc(C(=O)Nc3ccc(S(=O)(=O)N(C)C4CCN(C)CC4)cc3)c(C)c2c1 | -4 | 0 | -2 | 0 | 113 | -9 | ·
CC(C)(C)S(=O)N1Cc2cc(C(=O)NCc3ccc4c(c3)OCO4)nc(-c3cccc(-c4cc5ccccc5o4)c3)c2[C@@H]1CCO (stereo partly drawn) | -2 | 0 | 16 | · | · | 33* | 6
